These results are taken from publication PMC7862700, “An all-to-all approach to the identification of sequence-specific readers for epigenetic DNA modifications on cytosine”.

Holding throughout (assay): DAPPL (digital affinity profiling via proximity ligation, sequencing); 10 mM Tris-HCl pH 7.5, 50 mM NaCl, 1 mM DTT, 4% glycerol, room temperature, 30 min; GST-TFs on glutathione beads, 16-mer random dsDNA library, 0.1% formaldehyde crosslink after washing; high values mean tight binding
The target in assay [1] is T1, FLI1 (Homo sapiens, UniProt Q01543 1-452).
T1 sequence: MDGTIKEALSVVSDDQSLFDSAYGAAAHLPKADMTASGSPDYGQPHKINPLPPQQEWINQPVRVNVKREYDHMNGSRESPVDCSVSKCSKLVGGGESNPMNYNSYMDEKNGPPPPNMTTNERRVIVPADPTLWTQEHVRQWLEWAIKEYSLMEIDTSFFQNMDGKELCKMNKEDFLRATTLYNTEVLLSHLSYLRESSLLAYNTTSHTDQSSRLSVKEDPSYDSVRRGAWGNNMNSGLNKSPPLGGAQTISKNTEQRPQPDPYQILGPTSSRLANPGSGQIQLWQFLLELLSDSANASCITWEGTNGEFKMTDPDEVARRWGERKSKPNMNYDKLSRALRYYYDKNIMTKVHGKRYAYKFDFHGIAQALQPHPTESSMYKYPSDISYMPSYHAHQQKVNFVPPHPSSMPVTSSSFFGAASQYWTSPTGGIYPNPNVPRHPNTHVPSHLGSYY
As to conditions: protein: recombinant; tags: N-terminal GST; dsDNA, one strand shown. An outline of the steps:
(§1)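 In yeast, human transcription factors were expressed with a GST fusion, then pulled down on glutathione beads and given DNA barcodes. Pooled with a tag-only sample, they were exposed to 200 nmole of a 16-mer random double-stranded DNA library (Tris/NaCl/DTT/glycerol buffer, room temperature, 30 min), washed, crosslinked with 0.1% formaldehyde, proximity-ligated using BsaI/T4 ligase for 1 h at 37 °C, PCR-amplified and read on an Illumina NextSeq500. Each hexamer's frequency of reads for a factor, divided by the matching frequency for the tag-only sample, gives the binding signal.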

In assay [2] the target is T2, ELK1 (Homo sapiens, UniProt P19419 1-428).
T2 sequence: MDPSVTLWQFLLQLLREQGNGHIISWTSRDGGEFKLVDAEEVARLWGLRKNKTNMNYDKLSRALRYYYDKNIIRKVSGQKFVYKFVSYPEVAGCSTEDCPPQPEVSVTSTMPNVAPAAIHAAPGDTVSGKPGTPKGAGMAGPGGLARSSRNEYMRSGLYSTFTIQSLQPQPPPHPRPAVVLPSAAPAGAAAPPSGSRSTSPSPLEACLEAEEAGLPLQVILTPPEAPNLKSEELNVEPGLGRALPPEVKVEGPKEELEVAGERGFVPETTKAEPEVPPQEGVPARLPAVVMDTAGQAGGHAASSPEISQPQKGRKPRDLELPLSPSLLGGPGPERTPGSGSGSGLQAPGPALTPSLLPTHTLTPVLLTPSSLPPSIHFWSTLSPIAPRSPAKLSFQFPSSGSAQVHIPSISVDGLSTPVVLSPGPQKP
As to conditions: protein: recombinant; tags: N-terminal GST; dsDNA, one strand shown. An outline of the steps: as §1

Assay [3] has as its target T3, GABPA (Homo sapiens, UniProt Q06546 1-454).
T3 sequence: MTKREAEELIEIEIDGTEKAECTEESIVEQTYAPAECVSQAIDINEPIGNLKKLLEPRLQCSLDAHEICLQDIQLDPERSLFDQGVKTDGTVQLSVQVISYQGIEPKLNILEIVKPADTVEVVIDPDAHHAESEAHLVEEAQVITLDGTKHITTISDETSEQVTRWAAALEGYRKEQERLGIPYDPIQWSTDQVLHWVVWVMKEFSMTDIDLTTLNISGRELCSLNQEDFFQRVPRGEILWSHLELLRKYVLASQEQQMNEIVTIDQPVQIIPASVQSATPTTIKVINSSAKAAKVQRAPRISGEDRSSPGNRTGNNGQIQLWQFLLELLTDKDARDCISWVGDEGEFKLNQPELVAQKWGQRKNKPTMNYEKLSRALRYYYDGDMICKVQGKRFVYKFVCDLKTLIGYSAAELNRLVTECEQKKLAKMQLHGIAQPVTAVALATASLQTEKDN
As to conditions: protein: recombinant; tags: N-terminal GST; dsDNA, one strand shown. An outline of the steps:
as §1

For assay [4], the target named is T4, ERG (Homo sapiens, UniProt P11308 1-479).
T4 sequence: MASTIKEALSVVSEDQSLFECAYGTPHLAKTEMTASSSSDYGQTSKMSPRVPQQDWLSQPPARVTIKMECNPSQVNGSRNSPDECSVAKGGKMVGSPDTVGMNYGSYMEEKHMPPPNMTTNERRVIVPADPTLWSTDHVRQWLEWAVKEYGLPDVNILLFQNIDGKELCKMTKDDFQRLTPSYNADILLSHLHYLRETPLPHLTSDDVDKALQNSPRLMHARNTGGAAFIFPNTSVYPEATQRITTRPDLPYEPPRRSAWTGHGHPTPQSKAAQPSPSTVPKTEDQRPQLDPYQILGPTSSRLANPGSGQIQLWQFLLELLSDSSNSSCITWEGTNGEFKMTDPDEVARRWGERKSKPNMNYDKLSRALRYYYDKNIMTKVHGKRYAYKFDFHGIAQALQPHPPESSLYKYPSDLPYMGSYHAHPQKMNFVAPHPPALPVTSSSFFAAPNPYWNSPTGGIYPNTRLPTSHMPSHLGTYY
As to conditions: protein: recombinant; tags: N-terminal GST; dsDNA, one strand shown. The essentials:
as §1

The target of assay [5] is ELF1 (Homo sapiens, UniProt P32519 1-619). As to conditions: protein: recombinant; tags: N-terminal GST; dsDNA, one strand shown. The essentials:
as §1

Assay [6] addresses T5, EHF (Homo sapiens, UniProt Q9NZC4 1-300).
T5 sequence: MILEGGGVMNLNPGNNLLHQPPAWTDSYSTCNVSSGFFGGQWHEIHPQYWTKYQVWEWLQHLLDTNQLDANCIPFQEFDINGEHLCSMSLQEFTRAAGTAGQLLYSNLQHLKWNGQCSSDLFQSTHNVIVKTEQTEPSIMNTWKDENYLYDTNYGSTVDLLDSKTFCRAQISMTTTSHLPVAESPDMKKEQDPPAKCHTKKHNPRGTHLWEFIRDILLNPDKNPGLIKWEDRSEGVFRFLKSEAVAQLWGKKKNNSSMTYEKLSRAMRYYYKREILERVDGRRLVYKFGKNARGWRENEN
As to conditions: protein: recombinant; tags: N-terminal GST; dsDNA, one strand shown. An outline of the steps:
as §1

Assay [7] addresses SPI1 (Homo sapiens, UniProt P17947 1-270). As to conditions: protein: recombinant; tags: N-terminal GST; dsDNA, one strand shown. The essentials: as §1
The target of assay [8] is SPIB (Homo sapiens, UniProt Q01892 1-262). As to conditions: protein: recombinant; tags: N-terminal GST; dsDNA, one strand shown. An outline of the steps: as §1
In assay [9] the target is T6, ELK3 (Homo sapiens, UniProt P41970 1-407).
T6 sequence: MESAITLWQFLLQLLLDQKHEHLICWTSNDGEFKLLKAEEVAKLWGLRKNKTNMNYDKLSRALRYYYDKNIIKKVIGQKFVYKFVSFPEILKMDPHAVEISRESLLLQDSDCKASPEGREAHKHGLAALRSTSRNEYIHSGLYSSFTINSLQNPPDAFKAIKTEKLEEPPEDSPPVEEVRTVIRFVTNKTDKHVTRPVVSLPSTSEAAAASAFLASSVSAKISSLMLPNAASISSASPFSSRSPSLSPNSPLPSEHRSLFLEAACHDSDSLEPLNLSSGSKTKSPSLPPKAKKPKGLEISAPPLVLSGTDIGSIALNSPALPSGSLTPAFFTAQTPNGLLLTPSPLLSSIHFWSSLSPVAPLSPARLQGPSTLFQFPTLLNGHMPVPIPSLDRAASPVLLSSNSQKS
As to conditions: protein: recombinant; tags: N-terminal GST; dsDNA, one strand shown. An outline of the steps: as §1

Assay [10] addresses T7, FEV (Homo sapiens, UniProt Q99581 1-238).
T7 sequence: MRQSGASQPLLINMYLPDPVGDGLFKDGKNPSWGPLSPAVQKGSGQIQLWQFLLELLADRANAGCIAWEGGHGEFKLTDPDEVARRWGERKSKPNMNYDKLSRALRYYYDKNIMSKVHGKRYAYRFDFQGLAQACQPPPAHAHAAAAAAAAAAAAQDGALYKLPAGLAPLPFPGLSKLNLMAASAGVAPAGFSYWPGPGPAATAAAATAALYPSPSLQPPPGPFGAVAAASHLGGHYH
As to conditions: protein: recombinant; tags: N-terminal GST; dsDNA, one strand shown. An outline of the steps: as §1

Assay [11] addresses ETV5 (Homo sapiens, UniProt P41161 1-510). As to conditions: protein: recombinant; tags: N-terminal GST; dsDNA, one strand shown. An outline of the steps: as §1
Assay [12] deals with HSF1 (Homo sapiens, UniProt Q00613 1-529). As to conditions: protein: recombinant; tags: N-terminal GST; chain copies: 3; dsDNA, one strand shown. An outline of the steps:
as §1

For assay [13], the target named is T8, SPIC (Homo sapiens, UniProt Q8N5J4 1-248).
T8 sequence: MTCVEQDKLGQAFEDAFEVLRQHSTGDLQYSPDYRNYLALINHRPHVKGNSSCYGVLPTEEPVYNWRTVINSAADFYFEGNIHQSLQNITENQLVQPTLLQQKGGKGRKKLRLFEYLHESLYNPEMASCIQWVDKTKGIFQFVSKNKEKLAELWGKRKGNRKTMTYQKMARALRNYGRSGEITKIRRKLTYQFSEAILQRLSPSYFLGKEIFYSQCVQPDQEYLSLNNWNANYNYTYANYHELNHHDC
As to conditions: protein: recombinant; tags: N-terminal GST; dsDNA, one strand shown. The essentials:
as §1

The target of assay [14] is ELF4 (Homo sapiens, UniProt Q99607 1-663). As to conditions: protein: recombinant; tags: N-terminal GST; dsDNA, one strand shown. An outline of the steps: as §1
Assay [15] has as its target T9, ELK4 (Homo sapiens, UniProt P28324-2 1-405).
T9 sequence: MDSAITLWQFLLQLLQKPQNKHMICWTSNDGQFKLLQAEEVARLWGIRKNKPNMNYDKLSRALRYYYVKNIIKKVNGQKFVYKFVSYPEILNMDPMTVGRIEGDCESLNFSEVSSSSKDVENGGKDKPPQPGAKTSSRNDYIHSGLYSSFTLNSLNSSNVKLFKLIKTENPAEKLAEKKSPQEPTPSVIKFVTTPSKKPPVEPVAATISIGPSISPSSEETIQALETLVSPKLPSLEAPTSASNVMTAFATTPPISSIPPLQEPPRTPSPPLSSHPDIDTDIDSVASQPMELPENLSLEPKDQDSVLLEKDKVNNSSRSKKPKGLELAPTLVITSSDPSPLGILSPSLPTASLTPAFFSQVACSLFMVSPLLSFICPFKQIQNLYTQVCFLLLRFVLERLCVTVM
As to conditions: protein: recombinant; tags: N-terminal GST; dsDNA, one strand shown. An outline of the steps:
as §1

Assay [16] has as its target T10, ETV2 (Homo sapiens, UniProt O00321 1-342).
T10 sequence: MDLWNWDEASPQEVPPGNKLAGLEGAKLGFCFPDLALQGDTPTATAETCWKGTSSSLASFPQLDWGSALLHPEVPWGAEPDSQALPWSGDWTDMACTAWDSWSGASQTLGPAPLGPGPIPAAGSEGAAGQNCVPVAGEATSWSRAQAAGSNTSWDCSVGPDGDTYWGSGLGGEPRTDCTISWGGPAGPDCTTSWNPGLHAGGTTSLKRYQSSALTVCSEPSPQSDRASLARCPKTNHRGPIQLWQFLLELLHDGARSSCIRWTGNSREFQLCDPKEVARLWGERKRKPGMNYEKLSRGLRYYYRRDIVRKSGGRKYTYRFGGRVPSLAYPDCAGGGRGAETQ
As to conditions: protein: recombinant; tags: N-terminal GST; dsDNA, one strand shown. An outline of the steps: as §1

Assay [17] has as its target T11, ELF3 (Homo sapiens, UniProt P78545 1-371).
T11 sequence: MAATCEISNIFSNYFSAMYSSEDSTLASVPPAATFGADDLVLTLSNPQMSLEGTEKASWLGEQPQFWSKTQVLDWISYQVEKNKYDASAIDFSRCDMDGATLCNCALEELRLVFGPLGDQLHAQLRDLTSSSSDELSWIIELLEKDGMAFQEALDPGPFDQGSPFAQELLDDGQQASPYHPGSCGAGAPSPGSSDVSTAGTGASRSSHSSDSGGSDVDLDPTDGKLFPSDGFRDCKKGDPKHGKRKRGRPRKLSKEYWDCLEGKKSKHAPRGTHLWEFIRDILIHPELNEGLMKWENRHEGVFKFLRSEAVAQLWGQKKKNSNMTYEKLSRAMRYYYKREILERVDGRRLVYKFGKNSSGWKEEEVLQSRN
As to conditions: protein: recombinant; tags: N-terminal GST; dsDNA, one strand shown. The essentials:
as §1

In assay [18] the target is CRX (Homo sapiens, UniProt O43186 1-299). As to conditions: protein: recombinant; tags: N-terminal GST; dsDNA, one strand shown. The essentials:
as §1

The target in assay [19] is ETV1 (Homo sapiens, UniProt P50549 1-477). As to conditions: protein: recombinant; tags: N-terminal GST; dsDNA, one strand shown. The essentials:
as §1

Sequence of CRX (O43186 whole entry): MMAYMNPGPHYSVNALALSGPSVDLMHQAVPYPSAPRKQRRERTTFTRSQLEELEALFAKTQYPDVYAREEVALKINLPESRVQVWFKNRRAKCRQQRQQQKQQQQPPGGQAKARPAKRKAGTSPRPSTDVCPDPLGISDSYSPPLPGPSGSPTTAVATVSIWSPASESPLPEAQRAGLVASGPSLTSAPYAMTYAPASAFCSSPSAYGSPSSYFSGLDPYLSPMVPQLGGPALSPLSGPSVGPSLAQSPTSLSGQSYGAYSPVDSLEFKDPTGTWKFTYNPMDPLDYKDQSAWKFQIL
Sequence of ETV1 (P50549 whole entry): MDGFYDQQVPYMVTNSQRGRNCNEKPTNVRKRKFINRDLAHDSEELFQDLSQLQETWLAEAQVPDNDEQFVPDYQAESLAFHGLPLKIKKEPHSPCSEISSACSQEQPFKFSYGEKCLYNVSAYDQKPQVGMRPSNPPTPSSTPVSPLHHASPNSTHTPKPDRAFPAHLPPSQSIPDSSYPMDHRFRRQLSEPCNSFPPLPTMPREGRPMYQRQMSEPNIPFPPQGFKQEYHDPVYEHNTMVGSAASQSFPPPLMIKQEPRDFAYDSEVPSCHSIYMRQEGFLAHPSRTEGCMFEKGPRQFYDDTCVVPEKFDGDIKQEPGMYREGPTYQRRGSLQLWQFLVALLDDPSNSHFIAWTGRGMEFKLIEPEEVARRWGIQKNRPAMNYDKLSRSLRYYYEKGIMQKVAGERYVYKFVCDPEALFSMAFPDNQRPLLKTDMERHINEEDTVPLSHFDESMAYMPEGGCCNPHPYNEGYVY
Sequence of SPIB (Q01892 whole entry): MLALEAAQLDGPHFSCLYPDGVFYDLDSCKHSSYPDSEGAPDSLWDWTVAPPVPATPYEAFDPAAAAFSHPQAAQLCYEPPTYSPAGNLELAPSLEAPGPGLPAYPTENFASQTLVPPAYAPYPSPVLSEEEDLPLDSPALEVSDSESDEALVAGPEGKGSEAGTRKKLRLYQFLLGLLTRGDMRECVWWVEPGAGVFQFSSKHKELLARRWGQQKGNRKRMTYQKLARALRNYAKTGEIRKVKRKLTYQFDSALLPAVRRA
Sequence of ETV5 (P41161 whole entry): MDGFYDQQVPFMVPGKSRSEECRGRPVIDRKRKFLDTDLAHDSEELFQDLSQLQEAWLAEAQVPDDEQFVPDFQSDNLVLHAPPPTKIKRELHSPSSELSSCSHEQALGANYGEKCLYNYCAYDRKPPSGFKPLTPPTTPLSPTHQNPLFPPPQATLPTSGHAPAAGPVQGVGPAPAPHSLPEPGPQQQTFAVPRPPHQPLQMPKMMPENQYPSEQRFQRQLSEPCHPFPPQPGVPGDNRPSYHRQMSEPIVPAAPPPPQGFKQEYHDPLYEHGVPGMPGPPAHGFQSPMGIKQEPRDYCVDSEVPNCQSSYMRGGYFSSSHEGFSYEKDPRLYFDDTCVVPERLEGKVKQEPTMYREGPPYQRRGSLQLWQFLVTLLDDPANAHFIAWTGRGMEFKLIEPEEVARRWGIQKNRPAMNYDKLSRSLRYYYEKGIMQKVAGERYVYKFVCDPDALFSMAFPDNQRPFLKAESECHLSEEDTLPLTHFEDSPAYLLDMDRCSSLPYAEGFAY
Sequence of HSF1 (Q00613 whole entry): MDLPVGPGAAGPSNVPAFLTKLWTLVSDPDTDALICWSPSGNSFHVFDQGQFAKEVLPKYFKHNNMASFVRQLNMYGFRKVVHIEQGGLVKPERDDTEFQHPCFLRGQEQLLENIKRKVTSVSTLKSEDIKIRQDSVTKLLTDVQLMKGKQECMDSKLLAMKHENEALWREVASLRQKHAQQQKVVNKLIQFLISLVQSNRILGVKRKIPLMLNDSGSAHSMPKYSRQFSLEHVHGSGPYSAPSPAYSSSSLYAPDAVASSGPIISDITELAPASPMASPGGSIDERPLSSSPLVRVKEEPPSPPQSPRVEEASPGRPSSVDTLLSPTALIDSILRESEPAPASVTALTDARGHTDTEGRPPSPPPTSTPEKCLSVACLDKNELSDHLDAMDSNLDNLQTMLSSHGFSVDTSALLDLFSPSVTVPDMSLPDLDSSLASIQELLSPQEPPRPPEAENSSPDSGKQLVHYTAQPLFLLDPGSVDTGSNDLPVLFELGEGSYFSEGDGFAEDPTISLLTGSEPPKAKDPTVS
Sequence of ELF4 (Q99607 whole entry): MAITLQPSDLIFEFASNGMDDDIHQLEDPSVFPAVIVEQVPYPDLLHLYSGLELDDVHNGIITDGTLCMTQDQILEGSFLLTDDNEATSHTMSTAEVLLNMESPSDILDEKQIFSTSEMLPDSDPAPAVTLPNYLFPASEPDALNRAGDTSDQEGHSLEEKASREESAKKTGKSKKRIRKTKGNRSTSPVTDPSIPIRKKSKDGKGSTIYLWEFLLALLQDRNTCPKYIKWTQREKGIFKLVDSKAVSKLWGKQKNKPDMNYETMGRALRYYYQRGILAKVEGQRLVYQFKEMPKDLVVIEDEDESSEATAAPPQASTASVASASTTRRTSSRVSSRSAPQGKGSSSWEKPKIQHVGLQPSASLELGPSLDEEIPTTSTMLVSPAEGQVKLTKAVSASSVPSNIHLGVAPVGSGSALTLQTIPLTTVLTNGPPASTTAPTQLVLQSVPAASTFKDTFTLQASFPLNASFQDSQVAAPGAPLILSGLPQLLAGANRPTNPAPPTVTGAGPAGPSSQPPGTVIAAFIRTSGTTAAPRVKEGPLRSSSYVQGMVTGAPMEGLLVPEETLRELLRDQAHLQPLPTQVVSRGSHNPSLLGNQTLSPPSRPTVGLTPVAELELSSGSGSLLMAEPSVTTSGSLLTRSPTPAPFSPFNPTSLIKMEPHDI
Sequence of ELF1 (P32519 whole entry): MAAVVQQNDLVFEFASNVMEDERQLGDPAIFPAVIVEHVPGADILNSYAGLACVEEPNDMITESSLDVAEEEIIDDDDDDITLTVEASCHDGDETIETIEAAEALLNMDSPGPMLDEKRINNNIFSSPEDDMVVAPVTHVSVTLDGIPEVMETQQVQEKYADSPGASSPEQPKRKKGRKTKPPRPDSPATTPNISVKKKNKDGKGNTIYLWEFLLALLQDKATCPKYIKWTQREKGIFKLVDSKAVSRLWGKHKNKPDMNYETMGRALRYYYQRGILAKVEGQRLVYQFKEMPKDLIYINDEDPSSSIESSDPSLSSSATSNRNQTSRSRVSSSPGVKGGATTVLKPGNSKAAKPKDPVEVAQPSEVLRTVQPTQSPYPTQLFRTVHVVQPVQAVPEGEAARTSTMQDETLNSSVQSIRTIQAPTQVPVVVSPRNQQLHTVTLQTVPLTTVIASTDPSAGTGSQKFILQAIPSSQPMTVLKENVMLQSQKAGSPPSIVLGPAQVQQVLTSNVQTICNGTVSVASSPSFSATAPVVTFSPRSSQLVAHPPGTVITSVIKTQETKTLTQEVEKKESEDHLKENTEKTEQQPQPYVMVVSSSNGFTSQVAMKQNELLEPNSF

In the case of TACGCA, the binding signal in assay [1] was 1.18 fold enrichment (6-mer frequency, TF over GST control); in [2] it was 1.2 fold enrichment (6-mer frequency, TF over GST control); in assay [3], 1.11 fold enrichment (6-mer frequency, TF over GST control); in assay [4] it was 1.15 fold enrichment (6-mer frequency, TF over GST control); in assay [5], 1.2 fold enrichment (6-mer frequency, TF over GST control); in assay [6] it was 1.26 fold enrichment (6-mer frequency, TF over GST control). For the same sequence, the binding signal in assay [7] is 1.12 fold enrichment (6-mer frequency, TF over GST control); in assay [8], 1.1 fold enrichment (6-mer frequency, TF over GST control); in assay [9], 1.25 fold enrichment (6-mer frequency, TF over GST control); in [10] it was 1.16 fold enrichment (6-mer frequency, TF over GST control); in assay [11], 1.21 fold enrichment (6-mer frequency, TF over GST control); in [12] it was 1.06 fold enrichment (6-mer frequency, TF over GST control). The binding signal was 1.16 fold enrichment (6-mer frequency, TF over GST control) in assay [13]; 1.23 fold enrichment (6-mer frequency, TF over GST control) in assay [14]; 1.12 fold enrichment (6-mer frequency, TF over GST control) in assay [15]; 1.15 fold enrichment (6-mer frequency, TF over GST control) in [16]; 1.19 fold enrichment (6-mer frequency, TF over GST control) in assay [17]; 1.21 fold enrichment (6-mer frequency, TF over GST control) in [18]. Further, in assay [19], the binding signal was 1.25 fold enrichment (6-mer frequency, TF over GST control).
